The list is not random: actives were taken first. Their share in the collection is about 7.2%.
Lassa entry inh – qHTS for Inhibitors of binding or entry into cells for Lassa Virus | Lassa virus pseudotype entry inhibition, cell reporter | Potency, µM (titrated, usually from 37.9 µM), for the others: at the top dose activity change, negative = inhibition, actives largely listed as inhibitors | 300,000 compounds, 1.2% hits; calls by dose curve; tested in HEK293 cells; further: nearly all actives have a fitted effect of over 50% in size
HCV inhibitor – qHTS Assay for Inhibitors of Hepatitis C Virus (HCV); 340,000 compounds, 3.4% hits; AID 651820, 2012; Huh7.5.1 HCVcc-Cre infection, luciferase reporter, 44 h; Potency, µM (top dose mostly 41.8 µM), without a hit: at the highest dose activity change, negative = inhibition, usual class: inhibitors
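Cells (1,000/well) were plated 4 h before compound, then infected with HCVcc-Cre virus (~0.5 moi). After 44 h further culture, infection was read as luciferase luminescence following a 15 min substrate incubation at room temperature.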
FMDV antiviral – High Throughput Screening for Foot and Mouth Disease Virus Antivirals; FMDV antiviral cell-based qHTS; Potency, µM (series often up to 57.9 µM), inactives show at the top dose activity change, negative = inhibition, most hits filed as inhibitors; 410,000 compounds, 1.2% hits; AID 1159524, 2015; calls by dose curve; tested in HEK293T cells; further: read-out not given here; nearly all actives have a fitted effect of over 45% in size
Marburg entry inh – qHTS for inhibitors of binding or entry into cells for Marburg Virus | Marburg virus pseudotyped entry inhibition, cell reporter | Potency, µM (highest dose often 37.8 µM), for inactives: top-dose activity change, negative = inhibition, hits mostly inhibitors | 300,000 compounds, 1.8% hits | AID 540276, 2011; calls by dose curve; tested in HEK293 cells
Sm TGR inh – qHTS Assay for the Inhibitors of Schistosoma Mansoni Peroxiredoxins; Schistosoma mansoni thioredoxin glutathione reductase (TGR), Q962Y6; purified TGR, DTNB reduction, TNB absorbance 405 nm; Potency, µM (top dose mostly 114 µM), without a hit: at the top dose activity change, negative = inhibition, usual class: inhibitors; 360,000 compounds, 3% hits; AID 485364, 2010; further: nearly all actives have a fitted effect of over 60% in size
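First, TGR (20 nM dispensed) and NADPH were mixed with compound. Second, a 15 min room-temperature incubation followed. Third, further NADPH and then DTNB were added to start the reaction. Finally, TNB absorbance was monitored kinetically.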
RE007 growth inh – qHTS Assay for Inhibitors of the HIV-1 protein Vpr | S. pombe RE007 Vpr strain, BacTiter-Glo ATP luminescence, 24 h | Potency, µM (series often up to 92.2 µM), without a hit: at the top dose activity change, negative = less growth, usual class: inhibitors | 360,000 compounds, 0.21% hits; active means well fitted falling curve with a large enough effect; inconclusive means small, poorly fitted or top-dose-only effect; inactive means no such curve, though single readings can be large or run the other way; further: nearly all actives have a fitted effect of over 50% in size
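Fission yeast strain RE007, carrying one chromosomally integrated HIV-1 vpr copy, was seeded at OD 0.01 in PMG+AL medium with 23 nL pinned compound. After 24 h at 30 °C and 99% humidity, viability was read by BacTiter-Glo luminescence.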
An asterisk follows results filed as active; [ ] = dose if it differs, or a comment. Unless noted, the call rests on the fitted dose curve; in most records, active means well fitted curve in the direction sought with a large enough effect; inconclusive means small, poorly fitted or top-dose-only effect, or another doubt; inactive means no such curve, though single readings can be large; an effect the other way counts as inactive or inconclusive. On the % scale 0 is the no-effect control and ±100 the full control effect; potency means the concentration at half of the fitted maximal effect.

Screening CC(=O)c1cc(-c2ccc(F)cc2)n(CC(=O)Nc2cc(C)cc(C)c2)c1C returned Lassa entry inh -3%[46.1 µM], FMDV antiviral 10% and Sm TGR inh 5%.
`O=C(CC1C(=O)NCCN1Cc1cccc(Oc2ccccc2)c1)NCC1CCOCC1` (configuration not stated) gave HCV inhibitor -26%, FMDV antiviral 5% and RE007 growth inh -7%.
Screening Cc1cccc(S(=O)(=O)Nc2cccc(-c3ccc(N4CCCCC4)nn3)c2)c1 returned Lassa entry inh -20%[46.1 µM], FMDV antiviral 65% and Sm TGR inh 1%.
CCc1ccccc1N=C1S/C(=C/c2ccccc2OCC(=O)N2CCOCC2)C(=O)N1C was read as Lassa entry inh 15µM*, HCV inhibitor inconclusive, FMDV antiviral inconclusive, Marburg entry inh -29%, Sm TGR inh -4% and RE007 growth inh -3%.
`COc1ccccc1CCNC(=O)C(=O)NCC1OCCCN1S(=O)(=O)c1ccc(F)cc1C` (configuration not stated) gave Lassa entry inh inconclusive, HCV inhibitor 10µM*, FMDV antiviral -25%, Marburg entry inh -20%, Sm TGR inh -7% and RE007 growth inh -3%.
Screening COCCn1c(C)cc(C(=O)CSc2nc3ccccc3c(=O)[nH]2)c1C returned Lassa entry inh inconclusive, HCV inhibitor 8.9µM*, FMDV antiviral -1%, Marburg entry inh inconclusive, Sm TGR inh -23% and RE007 growth inh -7%.
For CC(=O)NC(c1ccco1)c1cc(Cl)c2cccnc2c1O (configuration not stated) the results were FMDV antiviral -11% and Sm TGR inh -21%.
OCC1(Cc2ccccc2)CCN(Cc2cnc(-c3cccc4ccccc34)nc2)CC1 was read as Lassa entry inh 14%[46.1 µM], HCV inhibitor -25%, FMDV antiviral inconclusive, Marburg entry inh inconclusive, Sm TGR inh -1% and RE007 growth inh 8%.
`CCn1cc(C(=O)NCCN(C)C)c(=O)c2cc(F)c(N3CCN(C)CC3)cc21` gave Lassa entry inh -17%, HCV inhibitor 14%, FMDV antiviral 1%, Marburg entry inh 11µM*, Sm TGR inh -1% and RE007 growth inh -19%.
`CN(c1ccc(NC(=O)Nc2ccc(OC(F)(F)F)cc2)cc1)c1ccnc(Nc2cccc(S(N)(=O)=O)c2)n1` gave Lassa entry inh 25µM*.
`O=C(O)c1cccc(N/N=C/c2cccnc2)c1` gave Lassa entry inh inconclusive, HCV inhibitor -3%, FMDV antiviral 13µM*, Marburg entry inh inconclusive, Sm TGR inh 7% and RE007 growth inh 8%.
For Cc1cc(C)c(NS(=O)(=O)c2ccc(-c3cnc(C4CC4)o3)cc2)c(C)c1 the results were Lassa entry inh inconclusive, FMDV antiviral -8% and Sm TGR inh -1%.
`COc1ccccc1CN1CCCC2(CCN(C(=O)c3ccncc3)CC2)C1` gave FMDV antiviral -2%.
For CCOC(=O)N1CCN(c2cc(N(C)CCO)c([N+](=O)[O-])c3nonc23)CC1 the results were Lassa entry inh -2%, HCV inhibitor -16%, FMDV antiviral -10%, Marburg entry inh 0%, Sm TGR inh 35µM* and RE007 growth inh -5%.
For CN1CCN(C(=O)C2=C[C@@H](c3ccc(C(F)(F)F)cc3)C[C@@H](OCCCCO)O2)CC1 the results were HCV inhibitor 16%, FMDV antiviral -8%, Sm TGR inh 45µM* and RE007 growth inh 3%.

Source: PubChem (National Center for Advancing Translational Sciences (NCATS))
